G9a inh: qHTS Assay for Inhibitors of Histone Lysine Methyltransferase G9a; G9a H3K9 monomethylation, AlphaScreen, 2 h; 350,000 compounds, 8.8% hits; Histone-lysine N-methyltransferase EHMT2 (Homo sapiens), Q96KQ7; Potency, µM (doses to about 102 µM), for inactives: at the top dose activity, negative = inhibition, usual class: inhibitors; AID 504332, 2011; also: % is scaled to controls: 0 for no effect and ±100 for the full control effect; nearly all actives have a fitted effect of over 75% in size
Target sequence (Q96KQ7 913-1193 limits assumed): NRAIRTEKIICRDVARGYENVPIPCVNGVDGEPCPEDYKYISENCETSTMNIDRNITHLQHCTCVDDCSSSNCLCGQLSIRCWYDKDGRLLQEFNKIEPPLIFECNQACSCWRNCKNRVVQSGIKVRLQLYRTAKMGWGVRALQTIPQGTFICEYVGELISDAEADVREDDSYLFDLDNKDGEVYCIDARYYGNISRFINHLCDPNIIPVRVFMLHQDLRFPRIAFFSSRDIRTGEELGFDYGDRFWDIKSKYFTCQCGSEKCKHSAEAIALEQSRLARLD
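Enzyme 20 nM + cpd, 15 min RT; add b-H3K9 pep 500 nM / SAM 20 uM; 2 h RT; anti-H3K9me1 Ab 0.5 ug/mL + SA donor / anti-rabbit acceptor beads 20 ug/mL each, 10 min; AlphaScreen read.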
JMJD2A Tudor: qHTS Assay for Inhibitors of JMJD2A-Tudor Domain; AlphaScreen JMJD2A-Tudor / H3K4me3 peptide binding; Potency, µM (top dose mostly 114 µM), without a hit: top-dose activity change, negative = inhibition, most hits filed as inhibitors; Lysine-specific demethylase 4A (Homo sapiens), O75164; 390,000 compounds, 4.4% hits; AID 504339, 2011; also: % is scaled to controls: 0 for no effect and ±100 for the full control effect; nearly all actives have a fitted effect of over 50% in size
HP1b chromo inh: HTS for Inhibitors of HP1-beta Chromodomain Interactions with Methylated Histone Tails. 390,000 compounds, 0.56% hits. Potency, µM (top dose mostly 114 µM), inactives show at the top dose activity change, negative = inhibition, usual class: inhibitors. Chromobox protein homolog 1 (Homo sapiens), P83916. AlphaScreen HP1-beta / biotin-H3K9me3 peptide binding; also: nearly all actives have a fitted effect of over 70% in size
Target sequence (P83916 whole entry, looked up): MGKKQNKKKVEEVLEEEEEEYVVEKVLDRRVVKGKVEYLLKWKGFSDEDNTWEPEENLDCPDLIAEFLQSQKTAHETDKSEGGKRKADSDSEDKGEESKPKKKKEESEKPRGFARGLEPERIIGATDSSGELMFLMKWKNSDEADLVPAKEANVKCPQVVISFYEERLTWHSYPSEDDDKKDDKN
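HP1-beta protein (50 nM final) preincubated 30 min at room temperature with biotinylated H3(1-18)K9me3 peptide (50 nM) in PBS pH 7.4, 0.01% Tween-20, then compound added for 30 min. AlphaScreen streptavidin donor/nickel chelate acceptor beads (10 ug/mL final), 30 min dark, luminescence read.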
BAZ2B block: qHTS Assay for Inhibitors of BAZ2B; AID 504333, 2011; AlphaScreen BAZ2B-H3K14Ac peptide displacement; Potency, µM (doses to about 114 µM), without a hit: at the highest dose activity change, negative = inhibition, actives largely listed as inhibitors; 360,000 compounds, 4.4% hits; also: % is scaled to controls: 0 for no effect and ±100 for the full control effect; nearly all actives have a fitted effect of over 60% in size
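Multi-concentration screen (max 110 uM) measuring displacement of acetylated histone H3 peptide from BAZ2B by AlphaScreen, using 50 nM protein, 50 nM peptide and 10 ug/mL streptavidin donor plus Ni-chelate acceptor beads.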
Sfp PPTase inh: qHTS Assay for Inhibitors of Bacillus subtilis Sfp phosphopantetheinyl transferase (PPTase) | 4'-phosphopantetheinyl transferase ffp (Bacillus subtilis), Q9F4F7 | AID 1490, 2009 | Potency, µM, for the others: largest response in the series, negative = inhibition, most hits filed as inhibitors | 310,000 compounds, 3.5% hits | Biochemical Sfp PPTase activity, qHTS;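 also: the enzyme is Sfp with the accession as filed and its product quenches rhodamine fluorescence; 0% = enzyme reaction without inhibitor and -100% = no enzyme wells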
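After 15 min at room temperature with compound, 15 nM Sfp received 5 uM rhodamine-CoA plus 12.5 uM BHQ-2-ybbR (50 mM Hepes pH 7.6, 10 mM MgCl2). Rate came from the fluorescence difference over 30 min, ex 525/em 598 nm.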
An asterisk follows results filed as active; ? = inconclusive; / = no result given; [ ] = remark or other dose. Hits are enriched below; roughly 12% of the tested compounds scored in any of these assays. Calls follow the shape of the dose curve; as a rule, active = well fitted curve in the direction sought with a large enough effect; inconclusive = small, poorly fitted or top-dose-only effect, or another doubt; inactive = no such curve, though single readings can be large; an effect the other way counts as inactive or inconclusive. Potency is read from the fitted curve at half-maximal effect.

SMILES	G9a inh	JMJD2A Tudor	HP1b chromo inh	BAZ2B block	Sfp PPTase inh
Clc1ccc(-c2csc(=Nc3cccnc3)n2CCCn2ccnc2)cc1Cl	11.2µM*	39.8µM*	?	11.2µM*	-7.6%
Cc1ccc2nc3c(c(C(=O)O)c2c1)CCC3	50.1µM*	-29.7%	4.0%	-31.8%	16.7%
CC1=C(CC(=O)c2ccccc2)C(=O)c2ccccc2C1=O	31.6µM*	35.5µM*	?	22.4µM*	-19.6%
COc1cc(/C=C2/C(=N)N3C(=NC2=O)SN=C3S(=O)(=O)C(C)C)ccc1OC(=O)c1ccco1	39.8µM*	-30.6%	-7.3%[57 µM]	56.2µM*	-1.8%
CCc1nnc(NC(=O)CCS(=O)(=O)Cc2ccccc2)s1	50.1µM*	-17.8%	-8.8%	-17.1%	13.3%
CN1CCN(C(=O)c2ccc3c(c2)N(Cc2ccc(C(F)(F)F)cc2)C(=O)c2ccccc2S3)CC1	?	-35.7%	4.4%	/	/
O=C(NCc1ccccc1)[C@]1(C(F)(F)F)C[C@H](CCCO)CCCO1	/	-7.6%	21.5%	/	5.5%
CCOc1ccc(C2NCCc3cc(OC)c(OC)cc32)cc1OC (stereo unspecified)	-13.8%	-9.8%	44.5%	3.2%	15.5%
C=CCn1c(SCc2ccc(C#N)cc2)nnc1-c1ccccc1	1.41µM*	-7.2%	39.3%	-1.4%	-2.0%
COC(=O)c1ccc(NC(=O)CSc2n[nH]c(-c3ccncc3)n2)cc1	35.5µM*	3.3%	46.2%	0.0%	1.8%
O=C(Nc1ccccc1)[C@@]12C[C@@H]1/C(=N/O)c1ccccc1O2	/	/	/	/	-22.9%
COc1cccc(/C=N/Nc2cc(N3CCOCC3)ncn2)c1O	45.1%	44.7µM*	36.8%	2.82µM*	6.6%
CCCOc1ccc(Cl)cc1CNc1ccccc1	205.8%	57.0%	52.4%	35.3%	-1.5%
CCC(C(=O)Nc1nccs1)(C(F)(F)F)C(F)(F)F	?	-9.6%	24.4%	56.2µM*	5.9%
COc1cccc(/C=N/NC(=O)C(=O)NCc2cccnc2)c1O	31.6%[59 µM]	?	30.8%	20µM*	23.3%
CCCN(CCC)C(=O)Cn1c(SCc2cccc(C(F)(F)F)c2)nc2cccnc21	-38.5%[59 µM]	-1.7%	37.8%	1.3%	/
COc1ccc(-n2cc(CNCCc3cnc[nH]3)c(-c3cccc(F)c3)n2)cc1	-45.7%	?	2.4%	50.1µM*	13.9%
N=C(N)SCCc1ccc(CCSC(=N)N)cc1	8.0%[59 µM]	/	/	/	/
Cn1cc(-c2nc3cncnc3n(Cc3ccc(F)cc3)c2=O)c2ccccc21	16.0%[0.501 µM]	/	/	/	15.0%
CCc1ccc(CNC(=O)c2cnc3sc4cc(OC)ccc4n3c2=O)cc1	-2.6%[59 µM]	9.8%	38.9%	-0.1%	/
COc1ccc(NC(=O)CCCSc2nc(-c3ccco3)cc(C(F)(F)F)n2)cc1	8.7%[59 µM]	1.4%	27.0%	-0.9%	/
CC(C)C[C@H](N)CSSC[C@@H](N)CC(C)C	15.8µM*	/	/	/	/
CC(C)(C)CC(=O)NCC(c1ccc2c(c1)OCO2)N1CCN(c2ccccc2)CC1 (stereo unspecified)	-24.5%[59 µM]	-16.5%	19.3%[57 µM]	-36.8%	/
C=CCn1c(SCC(=O)c2ccc(NS(=O)(=O)c3ccccc3)cc2)nnc1-c1cccs1	?	31.6µM*	-1.0%	-7.8%	-18.6%
O=S(=O)(c1ccc(Cl)cc1)N1CCN(S(=O)(=O)c2ccc3c(c2)OCCO3)CC1	/	-11.6%	/	/	/
C=CCn1nnnc1-c1cccc(Cl)c1	16.0%	-19.5%[11.4 µM]	4.1%	-2.3%	5.5%
COc1ccc(CNC(=O)CCS(=O)(=O)c2cc3c4c(c2)CCN4C(=O)CC3)cc1OC	?	?	-9.7%	-2.5%	/
